Compound activity (PubChem)
D2 PAM-1: potentiates the human D2 dopamine receptor allosterically; DiscoveRx D2 beta-arrestin cells, luminescence, 90 min; 100% = 57 uM dopamine signal; potentiation, % (concentration not given with the values); actives 0.23% (n = 360,000); in the data active means potentiation above about 50%; inconclusive means mostly about 30% to 49%
Target sequence (P14416 whole entry, looked up): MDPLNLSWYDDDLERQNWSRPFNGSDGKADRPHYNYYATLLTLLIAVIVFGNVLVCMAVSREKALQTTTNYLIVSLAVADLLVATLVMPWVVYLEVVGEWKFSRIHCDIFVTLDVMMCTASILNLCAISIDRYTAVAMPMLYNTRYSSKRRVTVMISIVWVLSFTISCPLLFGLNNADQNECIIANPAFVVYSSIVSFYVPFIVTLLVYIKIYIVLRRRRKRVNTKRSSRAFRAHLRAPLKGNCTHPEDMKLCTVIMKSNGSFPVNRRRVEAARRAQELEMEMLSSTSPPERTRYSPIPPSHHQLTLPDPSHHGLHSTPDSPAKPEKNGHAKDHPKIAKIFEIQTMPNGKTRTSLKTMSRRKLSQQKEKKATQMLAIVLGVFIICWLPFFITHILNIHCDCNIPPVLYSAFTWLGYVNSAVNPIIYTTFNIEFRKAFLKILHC
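PathHunter beta-arrestin assay in DiscoveRx D2 cells. Compounds were added with an EC20 of dopamine (50 nM final) for 90 min at 37 deg C. Luminescence was read 1 h after detection reagent, with 57 uM dopamine as the EC100 control.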
D2 PAM-2: positive allosteric modulators of human D2 dopamine receptor; P14416; HEK293 T-REx D2, calcium flux, EC20 dopamine potentiation; potentiation, % at 10 µM; actives 0.34% (n = 340,000);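 active means potentiation over 3 SD above the plate norm, cut at about 30% in these data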
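Potentiation of an EC20 dopamine calcium response is measured in a force-coupled, tetracycline-inducible Hek293 Trex D2 line. Compound-only kinetic reads over 180 s flag agonists before dopamine addition.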
D2 antagonist: antagonizes the human D2 dopamine receptor; HEK293 TREx D2 cells, calcium flux, dopamine EC80; inhibition, % at 10 µM; actives 2% (n = 340,000); AID 485344; in the data active means inhibition above about 30%; inactive means below that, where a call was filed
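Compounds are added to dye-loaded, induced HEK293 T-REx cells coupled to calcium release via D2; after a 3 min kinetic read an EC80 dopamine stimulus is given and fluorescence is recorded for 3 more min.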
D2 ag-1: activates the human D2 dopamine receptor; P14416; DiscoveRx PathHunter D2 beta-arrestin, luminescence, 90 min; 100% = 57 uM dopamine signal; activation, % (test concentration not listed); actives 0.084% (n = 360,000); AID 624465; in the data active means activation above about 40%; inconclusive means between about 15% and that limit
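DiscoveRx PathHunter D2 beta-arrestin cells (2,100/well) attached overnight, then compound-stimulated 90 min at 37 C in HBSS/10 mM HEPES/0.1% Tween-20 buffer; beta-galactosidase complementation read by luminescence after 1 h at ambient temperature. Dopamine 57 uM final (EC100) as control.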
D2 ag-2: activates the human D2 dopamine receptor | activation, % at 2 µM | actives 0.53% (n = 340,000) | HEK293 T-REx D2 cells, calcium flux agonist mode | P14416 | AID 485358;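 active means activation over 3 SD above normal in the single-dose calcium agonist read, cut at about 30% in these data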
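Tetracycline-induced HEK293 Trex cells with D2 receptor force-coupled to calcium signaling, plated overnight at 30 C and loaded with no-wash calcium dye. Calcium flux read kinetically for 180 s after compound addition; responses flag agonists.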
Of the large screens only hits and unclear results are named; the others gave an inactive call; ! = not active in a repeat. Rows were chosen to be rich in hits. Some 2.4% of all compounds tested hit in one or more screens of this group.

CCOc1ccccc1CNC(=O)c1sc2ncccc2c1-n1cccc1	none (no result: D2 PAM-1, D2 antagonist, D2 ag-1)
COc1ccc(C(C(=O)NCc2ccccc2)N(C(=O)Cn2nnc3ccccc32)c2ccc(OC)cc2)cc1 (centres undefined)	none (no result: D2 PAM-1, D2 antagonist, D2 ag-1)
N#C/C(=C/c1ccc(-c2ccc(S(N)(=O)=O)cc2)o1)c1nc2ccccc2s1	D2 ag-2 115
CN=c1scc(-c2cccs2)n1/N=C/c1ccccc1O	none
O=C(Cc1ccccc1)NCCSCc1ccc(Cl)cc1	none
O=C(c1cccs1)N1CCN=C1SCc1ccc(Cl)cc1	none
CCc1ccc(-n2c(=O)c3sc4ccccc4c3n(Cc3cccc(F)c3)c2=O)cc1	none (no result: D2 PAM-1, D2 antagonist, D2 ag-1)
COc1ccc(NC(=O)NCCCN2CCc3ccccc3C2)cc1	D2 antagonist 43
Cc1ccc(C)c(NC(=O)CCN2CCc3ccccc3C2)c1	D2 antagonist 31
Cc1noc(-c2ccc(N3CCCCC3)c([N+](=O)[O-])c2)n1	none (no result: D2 PAM-1, D2 antagonist, D2 ag-1)
Cc1ccc(-c2cn3nc(N4CCCC(C(=O)NCc5ccccc5F)C4)sc3n2)cc1 (centres undefined)	none (no result: D2 PAM-1, D2 antagonist, D2 ag-1)
Cc1cccc(CNC(=O)c2ccc(NC(=O)N3CC(C)Sc4ccccc43)cc2)c1 (centres undefined)	none (no result: D2 PAM-1, D2 antagonist, D2 ag-1)
CC1Cc2ccccc2N1C(=O)Cn1cc([N+](=O)[O-])cn1 (centres undefined)	D2 antagonist 39
CCC(=O)Nc1ccc2c(c1)OCCO2	D2 PAM-2 30
COCCNC(=O)COc1cc(=O)n(C)c2ccccc12	none
CC1C/C(=N/O)C(C)CN1 (centres undefined)	D2 PAM-2 31.0
Cc1ccc(NC(=O)Cn2nc(C)c3nn(-c4ccc(Cl)cc4)c(C)c3c2=O)cc1C	none (no result: D2 PAM-1, D2 antagonist, D2 ag-1)
COc1ccc(NC(=O)c2cn(-c3ccccc3)nc2-c2cc3ccccc3o2)cc1	none
N/C(=N\OC(=O)c1ccc([N+](=O)[O-])cc1Cl)c1ccccn1	D2 ag-1 inconclusive
O=C(COc1ccc(Cl)cc1)Nc1ccc2[nH]ncc2c1	D2 antagonist 34
COc1ccc(NC(=O)C/C(C)=N/NC(=O)CCc2ccccc2)c(OC)c1	D2 antagonist 40
CC1CC(C)CN(CCOc2ccc(Cl)cc2Cl)C1 (centres undefined)	none (no result: D2 PAM-2, D2 antagonist, D2 ag-2)
COC(=O)c1c(NS(=O)(=O)c2cccs2)sc2c1CCCC2	D2 antagonist 41
COc1ccc(-c2ccc3c(c2)c(C#Cc2ccsc2)c(-c2cc(OC)cc(OC)c2)n3C)cc1	none (no result: D2 PAM-2, D2 antagonist, D2 ag-2)
CCC(C)c1ccc(S(=O)(=O)N2CCN(CC(O)COCC3CCCO3)CC2)cc1 (centres undefined)	D2 antagonist 33
Cc1nc2ccc(S(=O)(=O)NC(C(=O)NCc3ccco3)C(C)C)cc2s1 (centres undefined)	D2 antagonist 31
Cc1ccc(SCC(=O)NCc2ccco2)cc1	none
COc1ccccc1CNC(=O)c1cc2cc3ccc(Cl)cc3nc2o1	none (no result: D2 PAM-1, D2 antagonist, D2 ag-1)
CCCn1c(Nc2cccc(OC)c2)nc2ccccc21	D2 antagonist 39
S=C(Nc1ccccc1Cl)NC1CCC(NC(=S)Nc2ccccc2Cl)CC1 (centres undefined)	none (no result: D2 antagonist, D2 ag-2)
N/C(=N\OS(=O)(=O)c1ccccc1)c1ccncc1	D2 PAM-1 95.6, D2 ag-1 inconclusive
CSc1ccc(CN2CCC(Cc3ccccc3)CC2)cc1	D2 antagonist 30.8
Cc1c(Cl)cccc1NC(=O)CCN1CCCCCC1	none
O=C(C(=O)c1cccnc1)c1cccnc1	none (no result: D2 antagonist, D2 ag-2)
Cc1ccn2c(Nc3ccc4c(c3)OCO4)c(-c3ccc(C)o3)nc2c1	none (no result: D2 PAM-1, D2 antagonist, D2 ag-1)
CN(C)S(=O)(=O)c1cccc(C(=O)Nc2ccc(Cl)cn2)c1	D2 antagonist 37
N/C(=N\OC(=O)c1cccc(F)c1)c1cccc([N+](=O)[O-])c1	D2 PAM-1 84.5, D2 ag-1 inconclusive (no result: D2 PAM-2, D2 antagonist, D2 ag-2)
O=C(Cn1cc(S(=O)(=O)Cc2cccc(Cl)c2)c2ccccc21)Nc1ccccc1C(F)(F)F	none (no result: D2 PAM-1, D2 antagonist, D2 ag-1)
O=C(Nc1ccnn1C1CCN(Cc2ccccc2OC(F)F)CC1)c1cccc(F)c1	D2 antagonist 32.1
Cc1cccc(C(=O)NCC(=O)OC(C)C(=O)Nc2ccc(Cl)cn2)c1 (centres undefined)	D2 antagonist 37
Cc1cccc(NC(=O)COC(=O)c2cccc3c2C(=O)c2ccccc2C3=O)c1C	D2 PAM-1 90, D2 ag-1 inconclusive
COc1ccc(/C(N)=N/OC(=O)c2ccco2)cc1OC	D2 PAM-2 31.5
COc1ccc(CC(=O)NCC2CCCN(Cc3cccc(C(F)(F)F)c3)C2)cc1 (centres undefined)	none
Cc1ccc(-c2nc(NCc3ccco3)c3ccccc3n2)cc1	none
COc1cc(N=c2ssnc2Cl)cc(OC)c1	D2 PAM-2 35
CC1(C)CC(=O)c2cc(C(=O)Nc3ccc(Cl)cc3)c(=O)[nH]c2C1	none (no result: D2 PAM-1, D2 antagonist, D2 ag-1)
Cc1cc(=O)oc2c3c(cc(OCC(=O)NC(Cc4ccc(Cl)cc4)C(=O)O)c12)OC(C)(C)CC3 (centres undefined)	D2 antagonist 36
COc1ccc(OC)c(NC(=O)c2cn3c4c(ccc(Cl)c4c2=O)OC(C)C3)c1 (centres undefined)	none (no result: D2 PAM-1, D2 antagonist, D2 ag-1, D2 ag-2)
CC(=O)Nc1ccc(C(=O)OCC(=O)c2cccc([N+](=O)[O-])c2)cc1	none
CCOc1ccc(C(C)NC(=S)NC2CCCCC2)cc1OCC (centres undefined)	D2 antagonist 41
CCCOC(=O)Nc1cccc(C(C)=O)c1	D2 antagonist 35
CC(C)CCNC(=O)CN1C(=O)c2cccnc2Oc2ccccc21	none (no result: D2 PAM-1, D2 antagonist, D2 ag-1)
O=C(c1ccc2c(c1)OCO2)C1CCCN(C2CCN(CCc3ccccc3)CC2)C1 (centres undefined)	D2 antagonist 70
N#Cc1c(NCCN)nc(NCc2ccccc2)c2c1CCN(Cc1ccccc1)C2	none (no result: D2 PAM-2, D2 antagonist, D2 ag-2)
COc1ccc(N(C(=O)/C=C\C(=O)Nc2ccc(Cl)cc2)C(C(=O)NCc2ccco2)c2ccc(C)cc2)cc1 (centres undefined)	none (no result: D2 PAM-1, D2 antagonist, D2 ag-1)
C/C(=C\C(=O)c1ccccc1)Nc1ccc(O)cc1	D2 PAM-1 55.6, D2 ag-1 inconclusive
c1ccc(OCCNc2nc(NCC3CC3)nc3cc(-c4ccccc4)sc23)cc1	D2 ag-1 44.0 (no result: D2 PAM-2, D2 antagonist, D2 ag-2)
Clc1ccc(OCCCCN2CCc3ccccc3C2)cc1	D2 antagonist 91
O=C(COc1ccccc1-c1ccccc1)N/N=C/c1cccc2ccccc12	none
CCCN1C(=O)C(Cc2nc3ccccc3c(=O)n2-c2ccc(OC)cc2)c2cc(C)ccc21 (centres undefined)	none (no result: D2 PAM-1, D2 antagonist, D2 ag-1, D2 ag-2)
